Data as given in PubChem BioAssay (NCATS).
Results filed as inconclusive are left out. Activity calls are given as the source filed them. Calls follow the shape of the dose curve; as a rule, active = well fitted curve in the direction sought with a large enough effect; inconclusive = small, poorly fitted or top-dose-only effect, or another doubt; inactive = no such curve, though single readings can be large; an effect the other way counts as inactive or inconclusive.

Key:
[1] = MultiTox-Fluor Cytotoxicity Assay - LYMP1-003 - Live Cells (AID 962);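 also: cells exposed to compound for 16 hours at 37 °C; cytotoxic hits lower the live-cell protease signal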
How it was run: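 Cells plated at 2500 per well and incubated 5 hr; compounds added and incubated 16 hr at 37 C; MultiTox-Fluor reagent added for 60 min at room temperature; fluorescence of liberated AFC measured at 405/510 nm.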

[2] = Cell Viability - LYMP1-003 - Assay at 24 hr (AID 963)
How it was run: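 Acute toxicity in LYMP1-003 lymphoblastoid cells: 24 hr compound treatment at 37 C, ATP measured with CellTiter-Glo after 30 min at room temperature. AC50 derived by fitting the Hill equation to qHTS titrations.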

[3] = Cell Viability - LYMP1-003 - Assay at 40 hr (AID 964); also: series mostly up to about 92 µM; nearly all actives have a fitted effect of over 60% in size
How it was run: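 This qHTS cytotoxicity screen treats human lymphoblastoid cells (LYMP1-003) with compounds for 40 hr and quantifies cellular ATP via luciferase luminescence.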

[4] = Cell Viability - LYMP2-003 (AID 965);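 also: cells exposed to compounds for 24 h before reading; nearly all actives have a fitted effect of over 50% in size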
How it was run: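 CellTiter-Glo luminescence quantified ATP loss after 24 h compound treatment of LYMP2-003 lymphoblastoid cells at 37 C. Titration series were fitted with the standard Hill equation to give AC50.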

[5] = Cell Viability - LYMP2-004 (AID 966); also: nearly all actives have a fitted effect of over 65% in size
How it was run: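 Acute toxicity is scored as a concentration-dependent drop in intracellular ATP, quantified by luciferase luminescence, in human lymphoblastoid cells exposed to compound for 24 hr. AC50 derives from Hill-equation modelling.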

[6] = Cell Viability - LYMP2-005 (AID 967); also: series mostly up to about 92 µM
How it was run: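 LYMP2-005 human lymphoblastoid cells (2500/well) were treated with compounds for 24 h at 37 C. Intracellular ATP was then measured by CellTiter-Glo luminescence after 30 min at room temperature. AC50 values came from Hill-equation fits of qHTS concentration-response data.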

[7] = Cell Viability - LYMP2-009 (AID 968); also: series mostly up to about 92 µM; nearly all actives have a fitted effect of over 55% in size
[8] = Cell Viability - LYMP2-011 (AID 969); also: nearly all actives have a fitted effect of over 60% in size
How it was run: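 Acute toxicity is scored as a concentration-dependent drop in intracellular ATP of a human lymphoblastoid line after 24 hr treatment. Values are AC50s modeled with the Hill equation.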

[9] = Cell Viability - LYMP2-013 (AID 970); also: series mostly up to about 92 µM; nearly all actives have a fitted effect of over 55% in size
How it was run: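 Acute toxicity was measured in human lymphoblastoid cells (2500/well) exposed to compound titrations for 24 hr, with ATP luminescence (CellTiter-Glo) as read-out and AC50 fitted by Hill equation.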

[10] = Cell Viability - LYMP2-015 (AID 971); also: nearly all actives have a fitted effect of over 55% in size
How it was run: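 Acute toxicity was scored as a concentration-dependent drop in intracellular ATP in lymphoblastoid cells after 24 hr compound exposure in complete medium. Detection used CellTiter-Glo luciferase luminescence.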

[11] = Cell Viability - LYMP2-017 (AID 972); also: series mostly up to about 92 µM; nearly all actives have a fitted effect of over 55% in size
How it was run: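 Steps: plate 2500 lymphoblastoid cells per well; incubate 5 hr at 37 C; add compound across a concentration series and incubate 24 hr at 37 C; add CellTiter-Glo and read luminescence after 30 min at room temperature; fit Hill curves for AC50.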

[12] = Cell Viability - LYMP2-019 (AID 973); also: nearly all actives have a fitted effect of over 55% in size
How it was run: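 Cells plated at 2500/well and allowed 5 hr at 37 C before compound addition. After 24 hr incubation, CellTiter-Glo reagent was added, plates sat 30 min at room temperature, and luminescence was recorded.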

[13] = Cell Viability - LYMP2-021 (AID 974)
How it was run: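 Concentration-response cytotoxicity in a human lymphoblastoid line: 24 hr treatment at 37 C in complete culture medium, tetraoctylammonium bromide as positive control, luminescent ATP quantitation as viability measure.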

[14] = Cell Viability - LYMP2-023 (AID 975)
How it was run: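 Concentration-dependent drop in intracellular ATP measures acute cytotoxicity in a human lymphoblastoid line treated for 24 hours in complete culture medium. AC50 values are taken from Hill-equation fits of qHTS data.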

[15] = Cell Viability - LYMP2-025 (AID 976); also: series mostly up to about 92 µM
How it was run: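 In qHTS format, LYMP2-025 lymphoblastoid cells in complete culture medium received compound for 24 hr; ATP-based CellTiter-Glo signal gave viability, with AC50 derived by Hill equation.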

[16] = Cell Viability - LYMP2-002 (AID 977);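 also: series mostly up to about 92 µM; compound exposure lasted 24 h at 37 °C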
How it was run: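 Human lymphoblastoid LYMP2-002 cells, 2500 per well, exposed to compounds for 24 h at 37 C in complete medium; viability read as intracellular ATP by CellTiter-Glo luminescence, AC50 from Hill fits.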

[17] = Cell Viability - LYMP2-006 (AID 978); also: series mostly up to about 92 µM; nearly all actives have a fitted effect of over 60% in size
How it was run: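 Potency values are Hill-fit AC50s for decreases in intracellular ATP (CellTiter-Glo luminescence). LYMP2-006 lymphoblastoid cells, 2500 per well, were exposed to compound in complete culture medium for 24 hr at 37 C.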

[18] = Cell Viability - LYMP2-007 (AID 979);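 also: cells exposed to compound for 24 h before reading; nearly all actives have a fitted effect of over 60% in size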
How it was run: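 Acute toxicity is scored as a concentration-dependent fall in intracellular ATP in human lymphoblastoid cells treated 24 hr at 37 C, measured by luciferase luminescence; Hill-equation modelling yields AC50.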

[19] = Cell Viability - LYMP2-008 (AID 980); also: nearly all actives have a fitted effect of over 60% in size
How it was run: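 Acute cytotoxicity is scored as concentration-dependent loss of cellular ATP in a human lymphoblastoid line after 24 hr treatment at 37 C. ATP is quantified by luciferase luminescence.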

[20] = Cell Viability - LYMP2-010 (AID 981); also: nearly all actives have a fitted effect of over 55% in size
How it was run: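 Acute toxicity is scored as a concentration-dependent loss of cellular ATP in human lymphoblastoid cells after 24 hr compound exposure in complete medium. Tetraoctylammonium bromide is the positive control.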

Measured: outcome

CC(=O)C(C)=O
inactive: all assays above

NC(=O)c1ccccc1
not listed: [6]
inactive: all other assays above
